Only some compounds are listed: those with a hit (about 2.7% of all), similar ones and a draw of the others.
Env fusion inh – inhibitors of HIV-1 Env-driven cell-cell fusion, primary screen, HeLa-JRFL effector, CEM21 target cells, luciferase. inhibition, % at 12.3 µM. 360,000 tested, 1.1% active. AID 651610, 2012;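 active = mean replicate inhibition score of at least 50 and every replicate individually at or above 50; inconclusive = only one of the two criteria met; inactive = mean below 50 and not all replicates reaching 50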;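 note: 0% = plate neutral controls and 100% = maraviroc near 300 nM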
CFTR F508del cor – F508del CFTR correction, initial screen, CFBE line, single point; CFBE cells, YFP halide quenching; stimulated with forskolin plus potentiator P3; % fluorescence drop versus neutral controls; activity (quench increase), % at 7.58 µM; 350,000 tested, 0.36% active;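 active = mean added fluorescence quench of at least 8% versus neutral control, with both replicates also reaching 8%; inconclusive = only one of the mean or replicate conditions met; inactive = mean below 8% and not both replicates reaching 8%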;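 note: cells transiently co-express mutant CFTR-F508del with the halide-sensitive YFP; corrector assay measuring rescue of mutant channel to the surface after 24 h compound exposure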
PAX8 inh HTS – inhibitors of PAX8-driven TPO luciferase reporter, primary screen, RMG-I cells, single concentration; 360,000 tested, 1.2% active; SteadyGlo, 24 h; inhibition, % at 12.6 µM;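 active = mean replicate inhibition at least 60% with every replicate also reaching 60%; inconclusive = only one of the two criteria is met; inactive = mean below 60% and not all replicates reaching 60%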;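 note: luciferase light reporting Pax8 driven TPO promoter activity; plate controls were median of neutral control wells for no effect and mitoxantrone controls for full effect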
GSIS activator – GLuc luminescence reporter in INS-1E cells, primary screen for activators of glucose-dependent secretion of insulin | INS-1E GLuc reporter insulin secretion, 2-3 h | activation, % at 16.6 µM | 370,000 tested, 0.61% active;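 active = lowest replicate activation of at least 40%, so every replicate reaches that level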;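 note: 0% = median of neutral control wells and 100% = median of IBMX positive control wells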
EWS-Fli block – EWS/Fli-driven NR0B1 reporter inhibitors, primary screen, A673 cells, NR0B1 luciferase, luminescence, MLPCN library. viability-normalised. inhibition, % at 12.6 µM. 350,000 tested, 0.67% active. AID 651661, 2012;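 active = mean inhibition of at least 50% after viability correction, with every replicate also passing that limit; inconclusive = mean reaches 50% but only one of two replicates passes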;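 note: firefly luciferase signal divided by Alamar Blue viability fluorescence both relative to DMSO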
PGC1a acetyl inh – inhibitors of PGC1a acetylation signal, primary screen, cell-based, U2OS, AlphaScreen, inhibitor mode; AID 651687, 2012; 350,000 tested, 0.17% active; inhibition, % at 15.6 µM; AlphaScreen anti-acetyl-lysine; with virally co-expressed GCN5 acetyltransferase;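 active = every replicate shows inhibition of at least 40%; inconclusive = mean inhibition at least 40% but some replicate below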;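 note: 0% = neutral control wells and 100% = positive control wells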
* hit, by the source's call; ? = inconclusive; . = no result shown; ! = a repeat was not active; [ ] = dose if it differs, or a comment.

SMILES	Env fusion inh	CFTR F508del cor	PAX8 inh HTS	GSIS activator	EWS-Fli block	PGC1a acetyl inh
Cc1ccc(NC(=O)NCc2ccccn2)cc1	-2.5	.	-21.0	1.0	.	17.1
C[C@@H]1CN([C@@H](C)CO)C(=O)c2cc(NC(=O)C3CCCCC3)ccc2O[C@@H](C)CCCCO[C@H]1CN(C)Cc1ccccc1	-16.3[16.7 µM]	-0.7	-26.9	-6.0	12.5	-6.0
O=C(Nc1cccc2cccnc12)c1ccc(Cl)cc1Cl	-8.0	-2.1	1.8	.	-25.3	5.4
COc1ccc(S(=O)(=O)N(C)C[C@H]2Oc3ccc(NC(=O)CCCN(C)C)cc3C(=O)N([C@@H](C)CO)C[C@@H]2C)cc1	.	-0.5	0.0	12.7	-1.2	-2.8
Fc1cccc(-c2ccc(C3[C@@H]4CN(Cc5ccccc5F)C[C@H]3N4)cc2)c1 (stereo partly specified)	.	0.0	-8.9	804.5*!	10.6	-3.8
COc1ccc(OC)c(Nc2c3ccccc3nc3ccccc23)c1	13.4	-0.6	17.5	12.2	41.0	-6.5
CC(=O)N[C@H]1C[C@@H]2O[C@@H](CO)CC[C@@H]2O[C@@H]1CCc1ccc(C#CC2(O)CCCC2)cc1	.	2.8	.	.	9.1	11.4
CCCNC(=O)[C@H]1[C@H](CO)[C@H]2Cn3c(cccc3=O)[C@@H]1N2S(=O)(=O)c1ccccc1F	.	.	.	35.4	-16.9	.
Cc1ccc(S(=O)(=O)Nc2cccc3c2O[C@H](CN(C)Cc2ccc(Cl)c(Cl)c2)[C@H](C)CN([C@@H](C)CO)C3=O)cc1	.	-0.1	5.3	-12.6	-8.8	5.3
O=C(Nc1nc(-c2ccccn2)cs1)c1ccc(F)c(S(=O)(=O)N2CCOCC2)c1	41.8	22.5*	84.3*	8.6	8.0	6.2
C[C@H]1CN([C@@H](C)CO)C(=O)Cc2cc(N(C)C)ccc2O[C@@H]1CN(C)S(=O)(=O)c1cccs1	-3.6[16.7 µM]	-2.5	-0.9	24.2	1.6	1.7
O=S(=O)(c1ccc(=S)[nH]c1)N1CCCCCC1	-10.1	3.1	3.3	42.1*	-2.8	32.6
O=C1c2cccc(NCCCNCCO)c2C(=O)c2cccc(NCCCNCCO)c21	-75.8	12.8*	56.7	9.2	12.9	13.4
COc1ccc(OC)c(CNS(=O)(=O)c2cc(-c3cc(C)no3)ccc2OC)c1	3.1	0.5	3.0	27.5	.	51.1*
C[C@@H]1CN([C@@H](C)CO)C(=O)c2cc(NC(=O)c3ccncc3)ccc2O[C@@H](C)CCCCO[C@H]1CN(C)C(=O)CCCN(C)C	-5.3[16.7 µM]	-2.0	4.1	19.5	-6.4	13.5
CN1c2ccc(Br)cc2[C@H]2[C@H](CCN2C(=O)C2CCOCC2)[C@@H]1CO	.	3.0	-2.6	11.7	-3.0	-13.3
CCCCOC(=O)C1=C(C)NC(=O)NC1c1cccc([N+](=O)[O-])c1 (stereo unspecified)	-39.4	-0.9	6.8	-5.3	14.6	.
Cc1ccc(S(=O)(=O)N(C)C[C@H]2Oc3ccc(NC(=O)Nc4ccc(C(F)(F)F)cc4)cc3CC(=O)N([C@H](C)CO)C[C@H]2C)cc1	37.3[16.7 µM]	4.1	62.7*	-3.1	6.1	3.3
CC12CC3CC(C)(C1)CC(C(=O)NNC(=O)c1ccncc1)(C3)C2	-43.4	-1.8	39.3	-2.6	-7.5	6.2
Cn1cc(CNC(=O)c2cc(-c3ccccc3)nc3ccc(Br)cc23)cn1	.	.	.	8.8	.	.
COc1ccc(NC(=O)Nc2ccc3c(c2)C(=O)N([C@H](C)CO)C[C@H](C)[C@H](CN(C)Cc2ccc4c(c2)OCO4)OCCCC[C@H](C)O3)cc1	68.3*[16.7 µM]	-1.7	40.6	-23.0	5.7	0.8
C[C@H]1CN([C@@H](C)CO)C(=O)c2cc(NC(=O)Nc3ccc(F)cc3)ccc2O[C@@H]1CN(C)Cc1ccc(C(F)(F)F)cc1	.	-2.2	-19.1	18.7	4.3	-1.6
COc1ccc2c3c(n(C)c2c1)[C@H](CO)N(C(=O)C1CCC1)CC31CCN(Cc2cccc(F)c2)CC1	.	1.2	60.4*	-5.7	32.9	.
O=C(C[C@@H]1CC[C@@H]2[C@H](COC[C@@H](O)CN2S(=O)(=O)c2cccc(Cl)c2)O1)Nc1ccc(-c2ccccc2)cc1	.	5.1	83.0*	-2.7	-0.7	-0.6
O=C(Nc1ccccc1)C1Cc2c(-c3ccccc3Oc3ccccc3)ccnc2O1 (stereo unspecified)	10.7	-1.8	12.7	-11.6	5.7	-21.2
SMILES	Env fusion inh	CFTR F508del cor	PAX8 inh HTS	GSIS activator	EWS-Fli block	PGC1a acetyl inh
COc1ccccc1N=C1NC(=O)/C(=C/c2ccc(N(C)C)cc2)S1	-44.8	15.3*	-12.9	-5.2	8.7	-55.0
N#CN=CN1CC=C(c2ccc(Cl)cc2)CC1	62.9*	1.4	-9.3	66.6*	5.0	.
O=P(OC1CCCCC1)(OC1CCCCC1)C(O)c1ccccc1 (stereo unspecified)	60.8*	.	.	.	.	4.9
Cc1ccc(Nc2nc(N)nc(CC#N)n2)cc1	.	.	.	.	.	-2.5
Oc1ccc(C[C@H]2CN([C@@H](Cc3cccc(O)c3)CN3CCC[C@@H]3CN3C(=S)NC[C@@H]3Cc3ccccc3)C(=S)N2CC2CCCCC2)cc1	40.2	0.3	74.9*	7.3	31.5	-29.2
C[C@@H]1CN([C@@H](C)CO)C(=O)Cc2cc(NS(=O)(=O)c3ccc(F)cc3)ccc2O[C@H]1CN(C)Cc1ccc(C(F)(F)F)cc1	55.6*[16.7 µM]	1.1	89.5*	-9.2	31.2	6.9
O=c1c2ccccc2ncn1Cc1cccc2ccccc12	1.5	-1.9	12.7	3.4	-11.8	.
CCOC(=O)c1c(NC(=O)C(=O)N/N=C/c2ccccc2O)sc2c1CCCCC2	.	16.4*	55.0	0.1	17.9	4.4
CNC[C@@H]1Oc2ccc(NS(C)(=O)=O)cc2CC(=O)N(C)C[C@@H]1C	.	.	.	12.4	.	.
COc1ccc(C(O)c2nc3ccccc3n2C)cc1OC (stereo unspecified)	73.6*	.	.	.	.	7.1
CC(C)CCSc1nc2c(c(=O)[nH]c(=O)n2C)n1CCc1ccccc1	.	.	.	.	.	-10.5
Cc1ccccc1-c1cc(C(=O)Nc2sc(C(=O)OC(C)C)c(C)c2C#N)c2ccccc2n1	63.5*	.	80.6*	.	.	-4.7
C[C@@H]1CCCCO[C@H](CN(C)C(=O)C2CCCCC2)[C@@H](C)CN([C@H](C)CO)C(=O)c2cc(NC(=O)CCCCCC(=O)Nc3ccccc3N)ccc2O1	-11.0[16.7 µM]	-0.8	-0.1	-6.6	12.3	22.5
Cc1c(CC(=O)O)c(=O)oc2c(C)c(OCc3ccccc3Br)ccc12	0.7	-2.4	-10.5	41.2*	2.6	-4.7
COc1ccc(S(=O)(=O)Nc2ccc3c(c2)C(=O)N([C@H](C)CO)C[C@@H](C)[C@H](CN(C)C(=O)Nc2ccc(C(F)(F)F)cc2)OCCCC[C@@H](C)O3)cc1	-48.4[16.7 µM]	2.0	61.9*	-39.3	7.2	?
O=C(Nc1ccccc1F)N1CC(=O)N2[C@H](C1)[C@@H](c1ccc(-c3ccc(F)cc3)cc1)[C@@H]2CO	.	.	.	-15.0	.	.

Screening results (PubChem BioAssay)
